Test results taken from PubChem BioAssay (EPA / NIEHS).
Records with an inconclusive call do not appear. Active and inactive are the calls of the source. The calls were made as follows: active = hit-call score of the fitted dose curve at least 0.9, where 1 is the maximum; inconclusive = response in the unintended direction; inactive = score below 0.9.

What follows are compounds tested against human Serotonin, 5-Hydroxytryptamine Receptor 7 (5HT7), HTR7 (gene 3363) (UniProt P34969) (assay: NVS_GPCR_h5HT7: NovaScreen (NVS) G Protein-Coupled Receptor Assay for human Serotonin, 5-Hydroxytryptamine Receptor 7 (5HT7) (AID 2283255);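 also: hits reduce specific radioligand binding relative to DMSO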).
Chain of human Serotonin, 5-Hydroxytryptamine Receptor 7 (5HT7), HTR7 (gene 3363) (P34969 whole entry, looked up): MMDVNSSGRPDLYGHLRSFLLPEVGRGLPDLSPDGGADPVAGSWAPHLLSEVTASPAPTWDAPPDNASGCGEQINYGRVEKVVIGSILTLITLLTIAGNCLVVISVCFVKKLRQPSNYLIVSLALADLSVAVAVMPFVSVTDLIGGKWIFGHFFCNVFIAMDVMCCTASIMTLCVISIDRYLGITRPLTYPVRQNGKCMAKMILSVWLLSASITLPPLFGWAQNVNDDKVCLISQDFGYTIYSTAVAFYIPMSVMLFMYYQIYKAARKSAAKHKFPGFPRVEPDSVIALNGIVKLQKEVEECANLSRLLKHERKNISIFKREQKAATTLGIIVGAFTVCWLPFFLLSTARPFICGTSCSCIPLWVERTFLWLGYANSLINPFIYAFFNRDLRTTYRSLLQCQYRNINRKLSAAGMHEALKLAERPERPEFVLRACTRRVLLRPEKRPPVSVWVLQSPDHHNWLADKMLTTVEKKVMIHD
Outline: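 Radioligand displacement on membranes from CHO cells expressing human 5HT7, 1 h incubation, filter-based scintillation counting. Primary screen used a single 25 uM concentration in duplicate; actives were followed up in concentration series.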

Compound	outcome	AC50
COC(=O)N(C(=O)N1CO[C@@]2(C(=O)OC)Cc3cc(Cl)ccc3C2=N1)c1ccc(OC(F)(F)F)cc1	inactive	–
CCCN(CC)CC1COC2(CCC(C(C)(C)C)CC2)O1 (centres undefined)	–	8 µM (active)
CCCCC(O)(Cn1cncn1)c1ccc(Cl)cc1Cl (centres undefined)	–	16.6 µM (active)
Cn1c(-c2ccccc2)cc(-c2ccccc2)[n+]1C	–	14.8 µM (active)
CCC(C)n1c(=O)[nH]c(C)c(Br)c1=O (centres undefined)	–	14 µM (active)
CC1(C)C(C(=O)OC(C#N)c2cccc(Oc3ccccc3)c2)C1(C)C (centres undefined)	–	25 µM (active)
Cc1ccc(N=CN(C)C=Nc2ccc(C)cc2C)c(C)c1	–	0.574 µM (active)
CC(C)=CC1C(C(=O)OCc2coc(Cc3ccccc3)c2)C1(C)C (centres undefined)	inactive	–
CCOC(=O)C(C)OC(=O)c1cc(Oc2ccc(C(F)(F)F)cc2Cl)ccc1[N+](=O)[O-] (centres undefined)	–	15.3 µM (active)
CC1(C)C(C=C(Cl)Cl)C1C(=O)OC(C#N)c1cccc(Oc2ccccc2)c1 (centres undefined)	–	6.91 µM (active)
OC(c1ccc(Cl)cc1)(c1ccc(Cl)cc1)C(Cl)(Cl)Cl	inactive	–
O=C1C2CC=CCC2C(=O)N1SC(Cl)(Cl)Cl (centres undefined)	–	4.95 µM (active)

These compounds were tested against human Adenosine A2a Receptor (AdoRA2a), ADORA2A (gene 135) (UniProt P29274) (assay: NVS_GPCR_hAdoRA2a: NovaScreen (NVS) G Protein-Coupled Receptor Assay for human Adenosine A2a Receptor (AdoRA2a) (AID 2283256)).
Chain of human Adenosine A2a Receptor (AdoRA2a), ADORA2A (gene 135) (P29274 whole entry, looked up): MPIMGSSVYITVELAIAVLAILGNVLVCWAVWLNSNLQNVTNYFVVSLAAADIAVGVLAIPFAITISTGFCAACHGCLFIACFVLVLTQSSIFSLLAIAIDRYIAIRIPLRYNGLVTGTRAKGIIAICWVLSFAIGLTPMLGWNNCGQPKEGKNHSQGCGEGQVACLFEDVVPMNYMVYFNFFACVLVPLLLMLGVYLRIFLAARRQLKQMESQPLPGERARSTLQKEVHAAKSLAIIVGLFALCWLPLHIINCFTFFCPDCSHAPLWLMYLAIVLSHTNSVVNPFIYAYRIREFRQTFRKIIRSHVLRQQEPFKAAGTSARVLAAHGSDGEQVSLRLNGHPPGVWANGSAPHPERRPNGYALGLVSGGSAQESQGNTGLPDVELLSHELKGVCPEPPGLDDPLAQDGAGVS
Outline: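 Radioligand displacement on HEK293-derived membrane protein, cell-free; filter-based scintillation counting 1.5 hours after dosing, loss of signal vs DMSO. Single-point duplicate screen at 25 uM, actives retested in concentration series.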

Compound	AC50	outcome
Cc1cc(C)nc(Nc2ccccc2)n1	10.9 µM (active)	–
Nc1cnn(-c2ccccc2)c(=O)c1Cl	32.6 µM (active)	–
COP(=S)(OC)SCn1nnc2ccccc2c1=O	–	inactive

What follows are compounds tested against human Adrenergic, Alpha 2c Receptor (Adra2C), ADRA2C (gene 152) (UniProt P18825) (assay: NVS_GPCR_hAdra2C: NovaScreen (NVS) G Protein-Coupled Receptor Assay for human Adrenergic, Alpha 2c Receptor (Adra2C) (AID 2283259)).
Chain of human Adrenergic, Alpha 2c Receptor (Adra2C), ADRA2C (gene 152) (P18825 whole entry, looked up): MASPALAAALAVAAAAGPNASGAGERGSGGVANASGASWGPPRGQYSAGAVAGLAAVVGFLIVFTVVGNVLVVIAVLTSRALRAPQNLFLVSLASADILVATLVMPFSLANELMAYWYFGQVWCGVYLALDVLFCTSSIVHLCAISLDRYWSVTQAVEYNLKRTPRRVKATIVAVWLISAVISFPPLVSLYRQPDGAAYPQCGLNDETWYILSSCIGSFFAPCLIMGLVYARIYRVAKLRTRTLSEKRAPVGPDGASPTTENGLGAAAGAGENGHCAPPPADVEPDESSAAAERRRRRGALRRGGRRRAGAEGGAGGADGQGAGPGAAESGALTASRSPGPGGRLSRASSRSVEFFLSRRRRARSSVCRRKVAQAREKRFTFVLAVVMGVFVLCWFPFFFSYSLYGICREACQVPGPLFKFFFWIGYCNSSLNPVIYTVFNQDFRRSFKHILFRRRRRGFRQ
Procedure: NVS_GPCR_hAdra2C is a biochemical, single-readout assay that uses extracted gene-proteins from SF9 in a cell-free assay. Measurements were taken 1 hour after chemical dosing in a 96-well plate.NVS_GPCR_hAdra2C is one of one assay component(s) measured or calculated from the NVS_GPCR_hAdra2C assay. It is designed to make measurements of radioligand binding, a form of binding reporter, as detected with scintillation counting signals by Filter-based radiodetection technology.Data from the assay component NVS_GPCR_hAdra2C was analyzed into 1 assay endpoint. This assay endpoint, NVS_GPCR_hAdra2C, was analyzed in the positive analysis fitting direction relative to DMSO as the negative control and baseline of activity. Using a type of binding reporter, loss-of-signal activity can be used to understand changes in the binding as they relate to the gene ADRA2C. Furthermore, this assay endpoint can be referred to as a primary readout, because the performed assay has only produced 1 assay endpoint. To generalize the intended target to other relatable targets, this assay endpoint is annotated to the gpcr intended target family, where the subfamily is rhodopsin-like receptor.
Binding assays used specific radioligands (tritiated, iodinated) with non-radioactive competitive displacement ligands in agonist or antagonist protocols (as indicated) and various reference compounds and inhibitors to titrate specific binding to receptors and transporters. Most enzyme assays (CYPs, kinases, phosphatases, proteases, HDACs) used recombinant protein and specific substrates (fluorescence mostly, some colorimetric and radioactive) and inhibitors, followed by a biochemical separation of substrate and product. All assays for the biochemical HTS were initially run in duplicate at a single concentration (10 uM for CYP450 assays and 25 uM for all others). […] Each assay was run with positive and negative controls, and concurrent controls on every plate. The follow-up (secondary) screen tested active chemical-pairs in concentration series, as well as a few additional assays not tested in the primary screen, some selected negative inactives, and several cases re-run in the concentration series for confirmatory purposes.

Compound	outcome	AC50
Nc1c(Cl)c(F)nc(OCC(=O)O)c1Cl	inactive	–
Cn1c(-c2ccccc2)cc(-c2ccccc2)[n+]1C	–	3.74 µM (active)
CC1(C)CON(Cc2ccccc2Cl)C1=O	inactive	–
CC(C)=CC1C(C(=O)OCc2coc(Cc3ccccc3)c2)C1(C)C (centres undefined)	–	25 µM (active)
